Measurements: PubChem BioAssay
Unmarked numbers belong to inactive results. For some assays here: Results with a measured potency or affinity are listed apart. Active and inactive are the calls of the source. Unless noted, the rule behind the calls is not given here.

Key:
[1] = antimalarial activity against Dd2 strain (AID 2302;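 active = growth inhibition above 50% at the single 2 µM test dose, taken to imply half-maximal potency below 2 µM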;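 note: 0% = DMSO untreated growth and 100% = chloroquine plus artemisinin killed control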); settings: P. falciparum Dd2 in RBCs, LDH growth readout, 72 h; at 2 µM; active compounds read high
[2] = human hepatoma cell viability loss – ATP luminescence, cytotoxicity control for P. falciparum antimalarial project, primary screen (AID 2303;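 active = inhibition above 50%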;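 note: 0% = DMSO wells and 100% = digitonin-killed cells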); settings: HepG2 viability, 24-48 h, at 10 µM, active compounds read high
[3] = target: L-lactate dehydrogenase (Plasmodium falciparum (isolate CDC / Honduras)) (UniProt Q27743); assay: PfLDH activity inhibition – cell lysate, 3D7 strain, counter-screen for P. falciparum growth inhibition project (AID 2304);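 note: 0% = vehicle and 100% = reference inhibitor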; settings: P. falciparum 3D7 crude extract, LDH APAD/NBT absorbance; at 2 µM; active compounds read high
L-lactate dehydrogenase (Plasmodium falciparum (isolate CDC / Honduras)), sequence (Q27743 whole entry, looked up): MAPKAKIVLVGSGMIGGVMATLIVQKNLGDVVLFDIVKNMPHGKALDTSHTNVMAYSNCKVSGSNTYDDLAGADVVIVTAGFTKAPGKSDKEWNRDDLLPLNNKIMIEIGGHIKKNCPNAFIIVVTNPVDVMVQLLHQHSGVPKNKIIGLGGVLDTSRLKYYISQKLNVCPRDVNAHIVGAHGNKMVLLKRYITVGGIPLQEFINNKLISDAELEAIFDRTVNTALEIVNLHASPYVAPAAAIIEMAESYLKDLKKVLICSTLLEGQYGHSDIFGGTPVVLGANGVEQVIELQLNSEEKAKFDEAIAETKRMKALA

[4] = inhibition of 3D7 malaria parasite growth – strain 3D7 (AID 2306);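 note: 0% = DMSO wells and 100% = chloroquine plus artemisinin control wells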; settings: P. falciparum 3D7 erythrocytic growth, LDH absorbance, 72 h; at 2 µM; active compounds read high
[5] = target: Calcium-dependent protein kinase 1 (Plasmodium falciparum (isolate 3D7)) (UniProt P62344); assay: PfCDPK1 kinase inhibitors, biochemical, TCAMS library (AID 1159585; cut-off not given, nearly all actives have IC50 up to about 0.98 µM;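 note: inhibitors leave more ATP so luminescence rises with inhibition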); settings: recombinant PfCDPK1, Kinase-Glo ATP depletion luminescence
Calcium-dependent protein kinase 1 (Plasmodium falciparum (isolate 3D7)), sequence (P62344 whole entry, looked up): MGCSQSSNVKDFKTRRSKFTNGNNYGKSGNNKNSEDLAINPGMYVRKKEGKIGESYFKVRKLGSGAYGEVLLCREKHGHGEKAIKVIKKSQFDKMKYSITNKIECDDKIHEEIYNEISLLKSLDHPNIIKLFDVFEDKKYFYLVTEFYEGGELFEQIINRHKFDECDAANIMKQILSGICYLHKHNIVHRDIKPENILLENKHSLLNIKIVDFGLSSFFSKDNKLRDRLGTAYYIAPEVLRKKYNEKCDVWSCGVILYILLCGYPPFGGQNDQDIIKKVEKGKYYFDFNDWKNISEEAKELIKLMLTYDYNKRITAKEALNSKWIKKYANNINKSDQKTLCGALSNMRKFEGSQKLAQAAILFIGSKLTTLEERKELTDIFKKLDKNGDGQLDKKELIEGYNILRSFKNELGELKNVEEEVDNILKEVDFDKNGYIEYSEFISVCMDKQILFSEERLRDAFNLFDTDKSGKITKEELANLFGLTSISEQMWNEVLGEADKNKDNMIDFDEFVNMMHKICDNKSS

[6] = target: Plasmodium falciparum protein kinase 6 (PK6, PF3D7_1337100) (UniProt Q8IDW1); assay: PfPK6 kinase inhibitors, biochemical, TCAMS library (AID 1159586); settings: recombinant PfPK6, Kinase-Glo ATP depletion luminescence
Plasmodium falciparum protein kinase 6 (PK6, PF3D7_1337100), sequence (Q8IDW1 1-305): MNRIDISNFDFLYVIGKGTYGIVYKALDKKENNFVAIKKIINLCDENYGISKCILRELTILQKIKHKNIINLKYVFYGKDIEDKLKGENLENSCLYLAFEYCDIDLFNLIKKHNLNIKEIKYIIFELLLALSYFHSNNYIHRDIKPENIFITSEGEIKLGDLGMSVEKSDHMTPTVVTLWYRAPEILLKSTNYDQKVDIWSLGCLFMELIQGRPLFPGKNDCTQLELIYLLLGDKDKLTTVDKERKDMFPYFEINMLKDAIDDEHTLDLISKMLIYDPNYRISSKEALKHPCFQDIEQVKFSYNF

[7] = target: Protein kinase 7 (PK7), Plasmodium falciparum 3D7 (PF3D7_0213400) (UniProt Q7YTF7); assay: inhibition of Plasmodium PK7 catalytic activity – biochemical, TCAMS antimalarial set, Kinase-Glo luminescence (AID 1159587); settings: recombinant PfPK7, Kinase-Glo ATP depletion luminescence
Protein kinase 7 (PK7), Plasmodium falciparum 3D7 (PF3D7_0213400), sequence (Q7YTF7 1-343): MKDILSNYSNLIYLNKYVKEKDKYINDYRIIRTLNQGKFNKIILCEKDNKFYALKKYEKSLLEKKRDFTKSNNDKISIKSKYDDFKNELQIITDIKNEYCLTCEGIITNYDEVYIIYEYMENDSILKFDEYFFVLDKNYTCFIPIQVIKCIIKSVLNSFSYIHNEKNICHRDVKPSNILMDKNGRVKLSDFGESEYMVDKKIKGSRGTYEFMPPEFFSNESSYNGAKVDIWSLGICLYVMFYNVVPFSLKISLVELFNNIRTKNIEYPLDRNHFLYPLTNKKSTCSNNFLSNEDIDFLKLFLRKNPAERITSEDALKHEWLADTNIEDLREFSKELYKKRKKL

[8] = target: Calcium-dependent protein kinase 4 (Plasmodium falciparum (isolate 3D7)) (UniProt Q8IBS5); assay: PfCDPK4 kinase inhibitors, biochemical, TCAMS library (AID 1159588; cut-off not given, nearly all actives have IC50 up to about 0.91 µM); settings: recombinant PfCDPK4, Kinase-Glo ATP depletion luminescence
Calcium-dependent protein kinase 4 (Plasmodium falciparum (isolate 3D7)), sequence (Q8IBS5 whole entry, looked up): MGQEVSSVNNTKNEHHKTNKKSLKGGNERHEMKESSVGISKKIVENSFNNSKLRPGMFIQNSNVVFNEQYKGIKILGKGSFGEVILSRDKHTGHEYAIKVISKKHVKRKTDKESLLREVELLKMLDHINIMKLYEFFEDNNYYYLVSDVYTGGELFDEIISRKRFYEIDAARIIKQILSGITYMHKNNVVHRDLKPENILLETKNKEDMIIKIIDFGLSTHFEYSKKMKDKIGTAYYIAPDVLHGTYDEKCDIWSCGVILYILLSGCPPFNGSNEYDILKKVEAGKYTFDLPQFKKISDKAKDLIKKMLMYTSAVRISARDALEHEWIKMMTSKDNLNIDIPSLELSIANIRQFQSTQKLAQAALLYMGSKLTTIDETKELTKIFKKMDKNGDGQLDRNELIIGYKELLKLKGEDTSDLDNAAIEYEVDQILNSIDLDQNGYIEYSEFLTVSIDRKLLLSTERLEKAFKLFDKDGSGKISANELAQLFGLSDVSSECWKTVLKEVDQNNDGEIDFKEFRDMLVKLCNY

Structure (SMILES)	growth inhibition [1]	inhibition [2]	inhibition [3] [%]	growth inhibition [4]	outcome [5]	outcome [6]	outcome [7]	outcome [8]
CCN(CCCN1CCCCC1)c1cc(C)nc(Nc2ccc(C)cc2Cl)n1	25%	44%	1	93% (active)	inactive	inactive	inactive	inactive
COc1ccc2nccc([C@@H](O)CN3CCC(NC(=O)C(c4ccsc4)N4CCN(c5ccccc5OC)CC4)CC3)c2c1 (stereo not given in full)	50% (active)	11%	-2	95% (active)	inactive	inactive	inactive	inactive
Clc1cccc(CNc2nc(NCCc3cnc[nH]3)nc(NC3CCCCC3)n2)c1	0%	17%	5	98% (active)	inactive	inactive	inactive	inactive
NC(Cc1ccc(Cl)cc1)=NCCN1CCCCCC1	94% (active)	-8%	-2	93% (active)	inactive	inactive	inactive	inactive
CCN1CCN(Cc2c(O)ccc3c(=O)c(Oc4cc(C)cc(C)c4)c(C(F)(F)F)oc23)CC1	90% (active)	6%	3	96% (active)	inactive	inactive	inactive	inactive
NC1=NC(c2ccccc2)(c2ccccn2)C(=O)N1CCCc1ccccc1 (stereo not given)	64% (active)	-1%	-2	85% (active)	inactive	inactive	inactive	inactive
C[C@@H](NC(=O)NC(CCN1CCC2(CC1)CN(S(C)(=O)=O)c1ccccc12)c1ccc(Cl)c(Cl)c1)c1ccccc1 (stereo not given in full)	88% (active)	15%	3	92% (active)	inactive	inactive	inactive	inactive
Cc1[nH]c(C)c(-c2ccc(OCc3ccc(OC(F)(F)F)cc3)nc2)c(=O)c1Br	97% (active)	10%	7	98% (active)	inactive	inactive	inactive	inactive
O=C(NC1CCN(Cc2ccsc2)CC1)c1ccc(-c2cccc(C(F)(F)F)c2)s1	3%	48%	-2	88% (active)	inactive	inactive	inactive	inactive
Cc1nnsc1C(=O)Nc1cccc(-c2cccc(-c3nc4ccc(F)cc4[nH]3)c2)c1	45%	35%	3	100% (active)	inactive	inactive	inactive	inactive
O=S(=O)(Nc1cccc(CCN2CCC(N3CCCCC3)CC2)c1)c1cccc(C(F)(F)F)c1	13%	25%	-1	101% (active)	inactive	inactive	inactive	inactive
N#Cc1ccc(/C=C/C(=O)NCCCCCN2CCCN(C(=O)Nc3ccc(Cl)c(C(F)(F)F)c3)CC2)cc1	13%	28%	0	98% (active)	inactive	inactive	inactive	inactive
CCC(CC)N1C(=O)C(c2ccccc2)(c2ccccc2)N=C1N	61% (active)	14%	-7	96% (active)	inactive	inactive	inactive	inactive
O=C(Nc1cccc(CN2CCCN(Cc3ccc(O)cc3)CC2)c1)c1ccc(Cl)c(Cl)c1	81% (active)	22%	-1	103% (active)	inactive	inactive	inactive	inactive
Cc1cccc2[nH]c(-c3cccc(-c4ccc(NC(=O)COC(C)C)cc4)c3)nc12	11%	-4%	7	82% (active)	inactive	inactive	inactive	inactive
Brc1cc(Br)c2c(c1)C(NCCCNC1CCNc3c(Br)cc(Br)cc31)CCN2 (stereo not given)	25%	18%	-1	98% (active)	inactive	inactive	inactive	inactive
O=C(Nc1ccccc1)Nc1cccc(-c2nn3c(OCC4CCCCN4)cccc3c2-c2ccncc2)c1 (stereo not given)	82% (active)	9%	-7	97% (active)	inactive	inactive	inactive	inactive
CCCN1CCC2(CC1)NC(C(=O)NCCC(C)C)Cc1c2[nH]c2cc(Cl)ccc12 (stereo not given)	0%	13%	-3	86% (active)	inactive	inactive	inactive	inactive
COc1ccc2ncc(F)c(CCN3C[C@@H]4CCC[C@]4(CNCc4ccc5c(n4)NC(=O)CS5)C3)c2n1	28%	18%	2	87% (active)	inactive	inactive	inactive	inactive
CCCCCCCN1CC[C@@H](CCCc2ccnc3ccc(OCCC4CCNCC4)cc23)[C@@H](CC)C1	100% (active)	94% (active)	-4	104% (active)	inactive	inactive	inactive	inactive

Structure (SMILES)	growth inhibition [1]	inhibition [2]	inhibition [3] [%]	growth inhibition [4]	outcome [5]	outcome [6]	outcome [7]	outcome [8]
CC(C)(C)c1ccc(CN2CCC(CNC(=O)c3cc(-c4ccccc4Cl)cs3)C2)cc1 (stereo not given)	56% (active)	33%	1	101% (active)	inactive	inactive	inactive	inactive
Cc1cc(NCC(C)C)c2[nH]nc(-c3ccccc3)c2n1	30%	9%	2	99% (active)	inactive	inactive	inactive	inactive
CCCCc1ccc(C(=O)NC2CCN(C[C@H](O)c3ccnc4ccc(OC)cc34)CC2)cc1	22%	24%	-1	91% (active)	inactive	inactive	inactive	inactive
CS(=O)(=O)CCNCc1nc(-c2ccc3c(Nc4ccc(Oc5ccccn5)cc4)ccnc3c2)cs1	89% (active)	9%	-1	100% (active)	inactive	inactive	inactive	inactive
Cn1cccc1CCNCc1ccc(-c2cccc(-c3nc4ccc(F)cc4[nH]3)c2)cc1	43%	-2%	1	93% (active)	inactive	inactive	inactive	inactive
Cc1cc2ncn(-c3nccc(NCc4ccc(F)cc4)n3)c2cc1C	83% (active)	10%	-2	98% (active)	inactive	inactive	inactive	inactive
COc1ccc2ncc(F)c([C@H](O)CN3CCC(NCc4ccc5c(c4)OCCO5)CC3)c2c1	99% (active)	1%	-5	102% (active)	inactive	inactive	inactive	inactive
COc1cccc(NC(=O)c2ccc(NCCCN3CCC(C)CC3)c([N+](=O)[O-])c2)c1	46%	9%	-6	100% (active)	inactive	inactive	inactive	inactive
N=C(N)c1ccc(Oc2ccc(C(=N)N)cc2)cc1	85% (active)	18%	-3	92% (active)	inactive	inactive	inactive	inactive
CCCC(C)n1ccc2c3c(N)nc(N)nc3ccc21 (stereo not given)	91% (active)	70% (active)	-2	94% (active)	inactive	inactive	inactive	inactive
Clc1ccc(OCCC2CCN(CCCCCCCN3CCC(CCOc4ccc(Cl)c(Cl)c4)CC3)CC2)cc1Cl	82% (active)	100% (active)	-5	99% (active)	inactive	inactive	inactive	inactive
COc1cc(C(=O)N2CCN(C(C)C)CC2)ccc1CN(C)CCCN1CCN(c2cccc(Cl)c2Cl)CC1	87% (active)	56% (active)	0	101% (active)	inactive	inactive	inactive	inactive
c1ccc2[nH]c(-c3ccc(-c4ccc(CNCC5CCCO5)cc4)s3)nc2c1 (stereo not given)	87% (active)	27%	4	101% (active)	inactive	inactive	inactive	inactive
O=C(NCCN1CCC(NC(=O)c2ccc(-c3ccccn3)s2)CC1)c1cccc(C(F)(F)F)c1	24%	4%	-4	97% (active)	inactive	inactive	inactive	inactive
Oc1ccccc1CN[C@@H]1CCCC[C@H]1NCc1ccccc1O	66% (active)	53% (active)	2	96% (active)	inactive	inactive	inactive	inactive
CCOc1ccc2c(NN=Cc3ccccc3OC)cc(C)nc2c1	93% (active)	11%	0	99% (active)	inactive	inactive	inactive	inactive
CCOC(=O)c1ccc(NC(=O)Nc2cccc(-c3ccc(-c4nc5c(C)cccc5[nH]4)s3)c2)cc1	99% (active)	44%	4	100% (active)	inactive	inactive	inactive	inactive
CCCCCCCN1CC[C@@H](CCC(O)c2ccnc3ccc(OC)cc23)[C@@H](CC)C1 (stereo not given in full)	93% (active)	34%	-1	97% (active)	inactive	inactive	inactive	inactive
O=c1cc(NCCCNCc2cc3c(Cl)cc(Cl)cc3[nH]2)[nH]c2ccccc12	-2%	-10%	-3	101% (active)	inactive	inactive	inactive	inactive
COc1ccc(O)c(C(=O)c2cc(C(=O)NCCc3ccccc3)c(=O)n(CCc3ccccc3)c2)c1	18%	11%	-2	97% (active)	inactive	inactive	inactive	inactive
